Data published in PubChem BioAssay (NCATS).
Results filed as inconclusive are left out. Unless noted, the call rests on the fitted dose curve; in most records, active means well fitted curve in either direction with a large enough effect (not every such curve was filed as active); inconclusive means small, poorly fitted or top-dose-only effect, or another doubt; inactive means flat fitted curve, though single readings scatter.

Tests used:
[1] = AP1 Signaling Pathway (AID 357); conditions: ME-180 AP-1-bla reporter, EGF-induced, beta-lactamase ratio, 5 h; at 17.2 µM (top of the series) unless noted;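 further: ME-180 reporter cells stimulated with EGF at its EC50 level; on the % scale 0 is the no-effect control and ±100 the full control effect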
Summary of the method: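 Cells are seeded overnight, exposed to compound titrations and an EC50 level of EGF for 5 hours at 37 °C, then loaded with CCF4 dye for 2.5 hours. Beta-lactamase activity under the AP-1 element is read as a blue/green ratio.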

[2] = NFAT Signaling Pathway (AID 444); conditions: Jurkat NFAT-bla M1, carbachol, beta-lactamase ratio, 5 h; at 17.2 µM (top of the series) unless noted;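 further: carbachol stimulus at about its EC50 of 1 µM final; on the % scale 0 is the no-effect control and ±100 the full control effect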
Summary of the method: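 Jurkat cells carrying an NFAT-driven β-lactamase reporter and co-transfected muscarinic M1 receptor were treated with compound plus carbachol (1 uM final, an EC50 level) for 5 h at 37 °C. CCF4 loading followed for 1 h at RT; 460/530 nm ratio gave %activity.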

[3] = Stat Signaling Pathway (AID 446); conditions: ME-180 SIE beta-lactamase reporter, IL-6 stimulated, 5 h; at 17.2 µM (top of the series) unless noted;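 further: ME-180 cervical cancer cells given 40 pM IL-6 alongside compound; SIE-controlled beta-lactamase reporter measured as 460/530 nm FRET emission ratio; on the % scale 0 is the no-effect control and ±100 the full control effect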
Summary of the method: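 Screening format detects activators and inhibitors alike: ME-180 SIE-bla cells stimulated at 40 pM IL-6 for 5 hrs with compound, then dual-emission beta-lactamase read at 405 nm excitation.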

[4] = biological target: Glucocorticoid receptor (Homo sapiens) (UniProt P04150); test: GR-GFP Redistribution (AID 450;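 active means compounds whose dose series gives a full or clear partial fitted curve of increased nuclear translocation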; further: potency means the concentration at half of the fitted maximal effect)
Chain of Glucocorticoid receptor (Homo sapiens) (P04150 whole entry, looked up): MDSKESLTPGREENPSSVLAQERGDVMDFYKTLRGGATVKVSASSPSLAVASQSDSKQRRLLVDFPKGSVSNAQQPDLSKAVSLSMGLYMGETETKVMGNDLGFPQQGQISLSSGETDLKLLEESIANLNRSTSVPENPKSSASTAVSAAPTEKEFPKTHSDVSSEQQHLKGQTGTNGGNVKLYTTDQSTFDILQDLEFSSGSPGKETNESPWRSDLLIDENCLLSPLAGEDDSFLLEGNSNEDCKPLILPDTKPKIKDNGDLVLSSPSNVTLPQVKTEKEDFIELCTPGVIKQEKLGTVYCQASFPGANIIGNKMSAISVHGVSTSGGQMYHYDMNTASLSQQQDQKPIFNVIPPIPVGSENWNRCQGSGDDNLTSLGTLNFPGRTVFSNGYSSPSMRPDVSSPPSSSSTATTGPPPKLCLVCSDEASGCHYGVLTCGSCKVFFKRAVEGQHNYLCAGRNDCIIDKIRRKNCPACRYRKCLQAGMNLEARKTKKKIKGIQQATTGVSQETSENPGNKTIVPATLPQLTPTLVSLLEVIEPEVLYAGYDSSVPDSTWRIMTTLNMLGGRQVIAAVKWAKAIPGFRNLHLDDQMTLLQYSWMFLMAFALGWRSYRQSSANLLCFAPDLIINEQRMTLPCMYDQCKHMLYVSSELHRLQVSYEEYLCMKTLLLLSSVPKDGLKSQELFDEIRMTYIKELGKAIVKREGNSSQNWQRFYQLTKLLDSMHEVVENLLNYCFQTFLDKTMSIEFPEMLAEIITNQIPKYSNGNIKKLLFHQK

COC(=O)C(NC(=O)c1ccco1)(Nc1nc(C)cs1)C(F)(F)F (centres undefined)
inactive: activity change, negative = inhibition [1] -3.01% | activity change, negative = inhibition [2] 4.32% | activity, negative = inhibition [3] -2.51% | Potency [4] > 20.6 µM

CNc1nc(C)c(C#N)cc1C(C)=O
inactive: activity change, negative = inhibition [1] -13.3% | activity change, negative = inhibition [2] -1.5% | activity, negative = inhibition [3] -6.02% | Potency [4] > 20.6 µM

Fc1ccc(OCCOCCNCC2CCCO2)cc1 (centres undefined)
inactive: activity change, negative = inhibition [1] 12.2% | activity change, negative = inhibition [2] -14.1% | activity, negative = inhibition [3] 21.6% | Potency [4] > 20.6 µM

O=C(c1ccc(N2C(=O)C3CC=C(Cl)CC3C2=O)cc1)N1CCCCC1 (centres undefined)
inactive: activity change, negative = inhibition [1] -18.4% | activity change, negative = inhibition [2] 13% | activity, negative = inhibition [3] -8.18% | Potency [4] > 20.6 µM

C=CCOC(=O)C1=C(C)NC(SCC(=O)N(CC)CC)=C(C#N)C1c1ccco1 (centres undefined)
inactive: activity change, negative = inhibition [1] -27.3% | activity change, negative = inhibition [2] 6.04% | activity, negative = inhibition [3] -6.01% | Potency [4] > 20.6 µM

CN1CCN(C(=O)CSc2nc(-c3ccncc3)ccc2C#N)CC1
inactive: activity change, negative = inhibition [1] 2.77% | activity change, negative = inhibition [2] -14.8% | activity, negative = inhibition [3] 1.66% | Potency [4] > 20.6 µM

CN(C)c1nc2sc3c(c2c(=O)n1C)CC(C)(C)OC3
inactive: activity change, negative = inhibition [1] -6.89% | activity change, negative = inhibition [2] -2.36% | activity, negative = inhibition [3] 10.9% | Potency [4] > 20.6 µM

COc1cc(Cn2ccnc2)c(OC)cc1Cn1ccnc1
inactive: activity change, negative = inhibition [1] 5.72% | activity change, negative = inhibition [2] -19.5% | activity, negative = inhibition [3] 4.23% | Potency [4] > 20.6 µM

Cc1ccc(/C=N/n2nnnc2N)o1
inactive: activity change, negative = inhibition [1] 2.97% | activity change, negative = inhibition [2] -0.388% | activity, negative = inhibition [3] -5.51% | Potency [4] > 20.6 µM

CCCNc1ncnc2c1cnn2-c1ccc(OC)cc1
inactive: activity change, negative = inhibition [1] -10.2% | activity change, negative = inhibition [2] 3.93% | activity, negative = inhibition [3] -8.63% | Potency [4] > 20.6 µM

COc1cccc(C2/C(=C(\O)c3ccc(OC)c(OC)c3)C(=O)C(=O)N2c2cc(C)on2)c1 (centres undefined)
inactive: activity change, negative = inhibition [1] -7.94% | activity change, negative = inhibition [2] 6.78% | activity, negative = inhibition [3] -8.6% | Potency [4] > 20.6 µM

Cc1cc(C)nc(NC2=NCC(=O)N2c2ccccc2)n1
inactive: activity change, negative = inhibition [1] 13.1% | activity change, negative = inhibition [2] -8.71% | activity, negative = inhibition [3] 9% | Potency [4] > 20.6 µM

CCCCc1nc(N2CCOCC2)c(C#N)c2c1COC(C)(C)C2
inactive: activity change, negative = inhibition [1] -27.7% | activity change, negative = inhibition [2] 16.6% | activity, negative = inhibition [3] -1.34% | Potency [4] > 20.6 µM

Cc1cc(O)ccc1-c1cnc2ccccc2n1
inactive: activity change, negative = inhibition [1] 5.77% | activity change, negative = inhibition [2] -5.17% | activity, negative = inhibition [3] 21.5% | Potency [4] > 20.6 µM

CCC(=O)Nc1nc2ccccc2n1CCN(C)C
inactive: activity change, negative = inhibition [1] 3.29% | activity change, negative = inhibition [2] -7.56% | activity, negative = inhibition [3] 10.7% | Potency [4] > 20.6 µM

O=C(NCCO)C1(c2ccccc2)CCCC1
inactive: activity change, negative = inhibition [1] 15.9% | activity change, negative = inhibition [2] -7.5% | activity, negative = inhibition [3] 2.26% | Potency [4] > 20.6 µM

C/C(=N/n1cnnc1)c1cccnc1
inactive: activity change, negative = inhibition [1] -1.84% | activity change, negative = inhibition [2] -0.807% | activity, negative = inhibition [3] 16.1% | Potency [4] > 20.6 µM

CCOC(=O)C1=C(C)N=C2SC(C)C(=O)N2C1c1ccc(OC(C)=O)c(OC)c1 (centres undefined)
inactive: activity change, negative = inhibition [1] -14.1% | activity change, negative = inhibition [2] 10.3% | activity, negative = inhibition [3] -17.1% | Potency [4] > 20.6 µM

O=C(O)CCSc1ccc2ccccc2n1
inactive: activity change, negative = inhibition [1] 14.9% | activity change, negative = inhibition [2] 11.5% | activity, negative = inhibition [3] 0.928% | Potency [4] > 20.6 µM

Cc1cccc(-c2nnc3n2N=C(c2ccccc2)CS3)c1
inactive: activity change, negative = inhibition [1] -18.5% | activity change, negative = inhibition [2] -10.4% | activity, negative = inhibition [3] -6.13% | Potency [4] > 20.6 µM

CCOc1ccc(-c2nnc3sc(-c4c(OC)cccc4OC)nn23)cc1
inactive: activity change, negative = inhibition [1] 3.89% | activity change, negative = inhibition [2] -3.46% | activity, negative = inhibition [3] 8.95% | Potency [4] > 20.6 µM

C=CCNc1nc(C)nc(OC)n1
inactive: activity change, negative = inhibition [1] 8.25% | activity change, negative = inhibition [2] 13.9% | activity, negative = inhibition [3] 4.41% | Potency [4] > 20.6 µM

Cc1cc(CCC(=O)O)c(C)cc1CCC(=O)O
inactive: activity change, negative = inhibition [1] 14.2% | activity change, negative = inhibition [2] 2.85% | activity, negative = inhibition [3] 7.37% | Potency [4] > 20.6 µM

CCOC(=O)CC(=O)CSc1[nH]c(=O)cc(C)c1C#N
inactive: activity change, negative = inhibition [1] 8.86% | activity change, negative = inhibition [2] 2.85% | activity, negative = inhibition [3] 13.5% | Potency [4] > 20.6 µM

c1csc(-c2nn3c(C4CCCCC4)nnc3s2)c1
inactive: activity change, negative = inhibition [1] -6.89% | activity change, negative = inhibition [2] -19.6% | activity, negative = inhibition [3] 20.7% | Potency [4] > 20.6 µM

Oc1oc(-c2ccccc2)nc1C=NCc1ccncc1
inactive: activity change, negative = inhibition [1] 1.8% | activity change, negative = inhibition [2] -8.61% | activity, negative = inhibition [3] 22.7% | Potency [4] > 20.6 µM
